Rows were chosen to be rich in hits. Some 9.3% of all compounds tested hit in one or more screens of this group.
FLuc modulator: qHTS profiling assay for firefly luciferase inhibitor/activator using purifed enzyme and Km concentrations of substrates (counterscreen for miR-21 project). Luciferin 4-monooxygenase (Photinus pyralis), P08659. AID 588342, 2011. Potency, µM (highest dose often 57.5 µM), without a hit: at the highest dose activity change, negative = inhibition, most hits filed as inhibitors. 6.9% of 360,000 active. purified FLuc, Km substrates, luminescence inhibition;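 further: plate controls were vehicle for no effect and reference inhibitor for full effect; nearly all actives have a fitted effect of over 55% in size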
Target sequence (P08659 whole entry, looked up): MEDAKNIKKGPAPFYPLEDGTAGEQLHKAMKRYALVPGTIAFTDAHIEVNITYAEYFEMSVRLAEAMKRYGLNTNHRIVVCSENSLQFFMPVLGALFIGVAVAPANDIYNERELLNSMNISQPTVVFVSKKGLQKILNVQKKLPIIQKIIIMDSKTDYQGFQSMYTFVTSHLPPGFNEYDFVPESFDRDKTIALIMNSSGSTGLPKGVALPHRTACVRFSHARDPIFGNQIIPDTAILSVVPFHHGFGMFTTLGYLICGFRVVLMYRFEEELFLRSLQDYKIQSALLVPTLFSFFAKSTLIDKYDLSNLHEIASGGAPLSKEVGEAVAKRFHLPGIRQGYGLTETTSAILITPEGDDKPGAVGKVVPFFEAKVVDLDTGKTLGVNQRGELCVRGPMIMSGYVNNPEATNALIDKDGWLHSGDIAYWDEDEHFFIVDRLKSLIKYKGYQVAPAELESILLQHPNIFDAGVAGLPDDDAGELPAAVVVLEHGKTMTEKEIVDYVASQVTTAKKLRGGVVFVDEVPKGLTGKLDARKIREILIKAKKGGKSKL
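Purified P. pyralis luciferase (10nM final) with 10uM D-luciferin and 10uM ATP (Km levels) in 50mM Tris acetate pH 7.5, 10mM Mg acetate, 0.01% Tween-20, 0.05% BSA; qHTS 6-point titration, ~60 µM downward; luminescence read.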
ELG1 repair inh: qHTS screen for small molecules that inhibit ELG1-dependent DNA repair in human embryonic kidney (HEK293T) cells expressing luciferase-tagged ELG1 | 2.3% of 330,000 active | HEK293T ELG1-luciferase reporter, luminescence, 16 h; DNA damage induced by 5-fluorouridine | Potency, µM (top dose mostly 46.1 µM), for inactives: at the top dose activity change, negative = inhibition, actives largely listed as inhibitors; further: on the % scale 0 is the no-effect control and ±100 the full control effect; nearly all actives have a fitted effect of over 55% in size
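Overnight (16 hr) co-exposure of 2,000 cells/well to 5-fluorouridine and compound at 37 °C preceded detection. Luciferase was quantified via ONE-Glo luminescence; loss of signal denotes inhibition.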
Rab9 prom act: qHTS Assay for Rab9 Promoter Activators; Huh7 Rab9 promoter-luciferase reporter, luminescence, 24 h; Potency, µM (series often up to 9.22 µM), for inactives: at the top dose activation, negative = inhibition, usual class: activators; 2.8% of 320,000 active; further: % of control where 0% means no effect; nearly all actives have a fitted effect of over 60% in size
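Cell-based reporter: Huh7 stable for Rab9 promoter-driven luciferase, plated in reduced-serum medium with 10% FBS at 1500 cells/well, compound-treated 24 h at 37 °C, luminescence read after 10 min reagent.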
SMN2 splice up: qHTS Assay for Enhancers of SMN2 Splice Variant Expression. 2.8% of 210,000 active. AID 1458, 2008. Potency, µM (highest dose often 46.1 µM), for the others: at the top dose activity change, positive = activation, usual class: activators. HEK293 SMN2-luciferase splicing reporter, luminescence, 30-36 h; further: % of control where 0% means no effect; nearly all actives have a fitted effect of over 55% in size
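HEK293 cells carry an SMN2 […]–luciferase reporter in which exon 7 inclusion puts luciferase in frame. Cells were plated 10-12 h before compound addition, then incubated 30-36 h at 37C. ONE-Glo luminescence was read; sodium butyrate at 4.5 mM final served as control.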
NPC1 prom act: qHTS Assay for NPC1 Promoter Activators | Huh7 NPC1 promoter luciferase reporter, 24 h | Potency, µM (top dose mostly 9.22 µM), inactives show top-dose activation, actives largely listed as activators | 2.4% of 320,000 active; further: % of control where 0% means no effect; nearly all actives have a fitted effect of over 60% in size
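Quantitative HTS used a cell-based reporter: Huh7 cells stably bearing the NPC1 promoter upstream of luciferase were treated with compounds for 24 h, and promoter activation was read as luminescence.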
ELG1 genotox: qHTS screen for small molecules that induce genotoxicity in human embryonic kidney (HEK293T) cells expressing luciferase-tagged ELG1 | HEK293T ELG1-luciferase reporter, luminescence, 16 h | Potency, µM (titrated, usually from 46 µM), inactives show at the highest dose activity change, positive = activation, hits mostly activators | 1.3% of 330,000 active | AID 504466, 2011; further: % of control where 0% means no effect; nearly all actives have a fitted effect of over 60% in size
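Quantitative HTS format in 1536-well plates. HEK293T ELG1-luciferase reporter cells receive test compound and are incubated 16 hr at 37 °C, 5% CO2; ONE-Glo added, 30 min room temperature, then luminescence read.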
* = called active by the depositor; ? = inconclusive; nt = not tested or not shown; [ ] = dose if it differs, or a comment. The call rests on the fitted dose curve; in most records, active means well fitted curve in the direction sought with a large enough effect; inconclusive means small, poorly fitted or top-dose-only effect, or another doubt; inactive means no such curve, though single readings can be large; an effect the other way counts as inactive or inconclusive. Potency means the concentration at half of the fitted maximal effect.

SMILES | FLuc modulator | ELG1 repair inh | Rab9 prom act | SMN2 splice up | NPC1 prom act | ELG1 genotox
Cc1nn(C)cc1/C=C/C(=O)c1ccccc1 | 1.5µM* | ? | ? | 19% | ? | ?
COc1ccc(N(CC(=O)NCCC2=CCCCC2)S(=O)(=O)c2ccccc2)c(OC)c1 | 4% | -18% | -14% | -1% | -9% | -7%
COC(=O)c1nn(-c2ccccc2)nc1-c1nn(-c2ccccc2)nc1C(=O)OC | 2.4µM* | 0% | 6% | 4% | 9% | ?
COc1ccc2[nH]c(=O)c(CN(CC3CCCO3)C(=O)Nc3ccc(F)cc3)cc2c1 (centres undefined) | 4% | 7.3µM* | -13% | -114% | -3% | -35%
C[C@@H](NC(=O)[C@@H]1Cc2ccccc2CN1)C(=O)Nc1ccc2c(c1)OCCO2 | 21µM* | ? | 27% | nt | 30% | ?
COc1ccc(-c2cc(C(=O)NCc3ccco3)c3ccccc3n2)cc1 | 6.7µM* | ? | 11% | nt | 0% | 0%
Cc1cc(-c2ccc(N3CCOCC3)cc2)nc2ccccc12 | 1.5µM* | ? | ? | nt | ? | ?
Cc1cccc(NC(=O)c2sc(C)nc2C)c1 | 24µM* | ? | ? | ? | ? | 15%
CC1CC1c1ccc(/C=C(\C#N)C(=O)Nc2ccc(Cl)cc2)o1 (centres undefined) | 4.8µM* | ? | 3.5µM* | 8.9µM* | 3.5µM* | ?
Cc1ccc(N(C(=O)c2csnn2)C(C(=O)NC2CCCCC2)c2cccnc2)c(C)c1 (centres undefined) | -1% | -2% | -3% | nt | 1% | 6%
CCc1nc(NC(C)(C)C)c2cnn(-c3ccccc3)c2n1 | 19µM* | ? | ? | nt | ? | ?
Cc1ccc(C)c(NC(=S)NNC(=O)c2csc3c2CCCC3)c1 | -3% | -10% | 3% | -11% | 1% | -2%
CCOC(=O)NC(C)N1C(=O)C2C3C=CC(C3)C2C1=O (centres undefined) | -1% | 11% | -3% | -4% | -1% | -3%
O=S(=O)(c1ccc(N2CCN(Cc3ccc4c(c3)OCO4)CC2)nc1)N1CCOCC1 | -1% | ? | -2% | -32% | -4% | -10%
CC(CCC(=O)O)C1CCC2C3CC[C@@H]4CCCC[C@@]4(C)C3CC[C@@]12C (some centres undefined) | nt | nt | nt | 2% | nt | nt
CCOC(=O)N1CCN(C(=O)CSc2nc3c([nH]c4ccccc43)c(=O)n2C)CC1 | -1% | 2.6µM* | 1% | 5% | -2% | ?
O=C(O)C[C@]1(C(=O)Nc2ccc(F)cc2)CC(/C=C/c2ccccc2)=NO1 | -2% | 4% | -4% | nt | -4% | 2%
Nc1nc(SCC(=O)NCCOCCO)nc2sc3c(c12)CCCC3 | 27µM* | 15% | 0% | nt | -2% | 5%
COC(=O)c1cc(-c2ccc3ccccc3c2)[nH]c(=O)c1C#N | nt | nt | nt | 6%[9.22 µM] | nt | nt
O=C(Nc1cc(Cl)ccc1O)c1cc(-c2ccc3c(c2)OCO3)on1 | -16% | nt | nt | ? | nt | nt
CCOc1ccc(NC(=O)CN(c2ccc([N+](=O)[O-])cc2)S(=O)(=O)c2ccccc2)cc1 | 0% | 10µM* | -5% | -13% | -8% | -7%
COc1ccccc1C(=O)NCC(=O)N/N=C/c1ccc2c(c1)OCO2 | 17µM* | ? | 0% | nt | -2% | 4%
C=C/C(C)=C/[C@@]1(C)SC(=O)C(C)=C1O | nt | nt | nt | 3% | nt | nt
CC(=O)c1ccc(N2CCN(S(=O)(=O)c3cc(-c4onc(C)c4C)ccc3C)CC2)cc1 | 2% | nt | nt | nt | nt | nt

Screening results deposited in PubChem BioAssay by National Center for Advancing Translational Sciences (NCATS).
